A number with no mark means an inactive call. No rule for the calls is given here.

The target of this test is thrombin (human, UniProt P00734). The experiment in a line: primary screen, binary call; higher = more effect of the substance. Set-up: screenings were carried out in duplicate in one independent experiment. The conditions noted are these: 200 µM. As for the experimental part: Protease inhibitory assays were performed in transparent microtiter plates in a final volume of 200 µL with the use of chromogenic substrates. The reaction rates in the absence and in the presence of the inhibitor were measured; screenings were carried out in duplicate in one independent experiment and Ki values were determined in triplicate in two independent experiments.
For `N#Cc1ccc2ncsc2c1`, the Thrombin is 0. With `O=C1CCCc2occc21` the figure was 0; with `O=C1CC(CSc2ccc(Cl)cc2)=NN1`, 0; with `NC(=O)N1CCC(C(=O)O)CC1`, 1 (active). With `Cc1ccc(-c2ccc(O)cc2)cc1` the figure was 0; with `Fc1ccc(CC2CCCNC2)cc1` (stereo not shown), 0; with `O=C(c1ccccc1)N1CCC(CO)CC1`, 0. The figure for `c1ccc(Nc2nncs2)cc1` is 0; for `Oc1ccc(C2CCNCC2)cc1` it is 0. As to `Cc1cc(C)c2c(=O)[nH]n(C)c2n1`, the Thrombin is 0. With `O=C1NC(=O)C2(CCc3ccccc32)N1` (stereo not shown) the figure was 0; with `N#Cc1ccc(C(=O)N2CCOCC2)cc1`, 0. The figure for `CS(=O)(=O)Nc1ccc(C(=O)O)cc1` is 0. Take `Oc1nnc(-c2ccccc2)o1`: the Thrombin is 0.

Regarding `CCCN1C(=O)CC(=O)NC1=S`, the Thrombin is 0. Regarding `CS(=O)(=O)c1ccc(OC(F)(F)F)cc1`, the Thrombin was 0.

Consider `CCc1ccc(NC2=NCCCS2)cc1`, for which the Thrombin is 0. As for `O=C(O)CC1CCC(=O)N1` (stereo not shown), the Thrombin was 0.

Consider `O=C(O)c1ccc(CN2CCOCC2)cc1`, for which the Thrombin was 0. The figure for `Oc1ccc(-n2cncn2)cc1` is 0.

In the case of `CS(=O)(=O)c1ccc(N2CCNCC2)cc1`, the Thrombin was 0.

On to `CC1C(=O)NC(=O)N1c1ccc(Cl)cc1` (stereo not shown), for which the Thrombin was 0. With `CN(C)c1cc(CN)ccn1` the figure was 0; with `CCN(CC)c1cccc(C)c1`, 0; with `O=C(O)C1CCCN(C(=O)N2CCCC2)C1` (stereo not shown), 0.

For `O=C1CCN(c2ccccn2)CC1`, the Thrombin is 0. On to `N#CC1CCS(=O)(=O)C1` (stereo not shown), for which the Thrombin was 0. Regarding `c1cnc2c(c1)NCCC2`, the Thrombin was 0. With `Brc1ccc(-c2ccon2)cc1` the figure was 0; with `Nc1ccc(SC(F)F)cc1`, 0. Regarding `NC(c1ccccc1)c1ccccc1`, the Thrombin was 0. The figure for `O=C1CCC(=O)N(c2ccccc2)N1` is 0. With `O=c1[nH]c2c(s1)CCC2` the figure was 0. The figure for `COc1ccccc1N1CCNCC1` is 0; for `O=C(CN1CCCC1)c1ccccc1Cl` it is 0. With `N[C@H]1c2ccccc2C[C@H]1CO`, the Thrombin is 0.

As for `Cn1c(CO)nc2ccccc21`, the Thrombin is 0. The figure for `CC(=O)c1sc(-c2ccc(O)cc2)nc1C` is 1 (active). Turning to `O=C1CCN(c2ccncc2)CC1`, the Thrombin is 0. The figure for `Cc1nccn1Cc1cccc(C#N)c1` is 0.

For the origin of these results see article PMC8159961, “Exploring protein hotspots by optimized fragment pharmacophores” (Nature Communications, 2021).
